FMDV antiviral: foot and mouth disease virus antiviral activity | AID 1159524 | FMDV antiviral cell-based qHTS | Potency, µM (series often up to 57.9 µM), usual class: inhibitors | 410,000 tested, 1.2% active; calls by dose curve; tested in HEK293T cells; also: read-out not given here; nearly all actives have a fitted effect of over 45% in size
Cycloheximide cs: counter-screen for Shiga toxin inhibitors: cycloheximide protein synthesis inhibition; cell reporter, cycloheximide protein synthesis inhibition counterscreen; max response, %; 300,000 tested, 12% active; AID 2314; in the data active = max response mostly above about 13%, no sharp cut-off; inactive = mostly below about 14%; also: read at 38.3 µM for the half of the compounds with a filed dose
LASV entry inh: blocks Lassa virus binding to or entry into cells; 300,000 tested, 1.2% active; Potency, µM (doses to about 37.9 µM), hits mostly inhibitors; AID 540256; Lassa virus pseudotype entry inhibition, cell reporter; calls by dose curve; tested in HEK293 cells; also: nearly all actives have a fitted effect of over 50% in size
Shiga toxin inh: Shiga toxin inhibition | Vero cells, Shiga toxin protein synthesis inhibition reporter | inhibition, % at 38.7 µM | 290,000 tested, 9.2% active | AID 2315; in the data active = inhibition mostly above about 28%, no sharp cut-off; inactive = mostly below about 43%
HCV inh: inhibitors of hepatitis C virus infection; Huh7.5.1 HCVcc-Cre infection, luciferase reporter, 44 h; Potency, µM (doses to about 41.8 µM), actives largely listed as inhibitors; 340,000 tested, 3.4% active; active = well fitted inhibition curve with a large enough effect; inconclusive = small, poorly fitted or top-dose-only effect, or another doubt; inactive = no such curve, though single readings can be large or run the other way
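Reporter virus HCVcc-Cre (~0.5 moi) infects cells exposed to compound; seeding density 1,000 cells/well with 4 h settling beforehand. Luminescence, 15 sec read, taken 44 h post-infection following a 15 min RT substrate incubation.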
MARV entry inh: blocks Marburg virus binding to or entry into cells; Marburg virus pseudotyped entry inhibition, cell reporter; Potency, µM (highest dose often 37.8 µM), actives largely listed as inhibitors; 300,000 tested, 1.8% active; calls by dose curve; tested in HEK293 cells
Numbers stand for hits; 0 = inactive; ? = inconclusive; - = no result given; + = active, no number. Hits are enriched below; roughly 13% of the tested compounds scored in any of these assays.

SMILES | FMDV antiviral | Cycloheximide cs | LASV entry inh | Shiga toxin inh | HCV inh | MARV entry inh
Cc1nc2ccccn2c1-c1csc(Nc2cccc(C(=O)O)c2)n1 | 0 | 0 | 0 | 0 | 0 | 0
COc1ccc(/C=C/C(=O)c2c(O)c(OC)c3occc3c2OC)cc1 | ? | 15 | 0 | 0 | ? | ?
CCc1ccc(OCC(=O)Nc2ccc(-c3nc4ccccc4o3)c(O)c2)cc1 | 0 | 0 | 0 | 0 | 0 | ?
Cc1cccc(NC(=O)c2ccc3c(c2)OCCO3)n1 | 0 | 44.8 | ? | 50.3 | 0 | ?
O=C(CNCC1CCCCC1)Nc1ccccc1N1CCCCC1 | ? | 0 | 0 | 0 | 11.2µM | 0
O=C(c1ccc2nc(-c3ccco3)c(-c3ccco3)nc2c1)N1CCN(c2ccccc2)CC1 | ? | 0 | 0 | 0 | ? | 16µM
COc1ccc(NC(=O)CSc2ccccn2)cc1OC | 0 | 0 | 0 | 0 | 0 | 0
CC(C)CNc1ncnc2c1ncn2[C@H]1CN(CCc2ccccc2)C[C@@H](CO)O1 | 0 | - | - | - | - | -
O=C(Nc1cccnc1)OC1CCCCC1 | 0 | 18.7 | 0 | 0 | 0 | 0
CN(C)c1ccc(NC(=O)CSc2nc(C3CC3)nc3ccccc23)cc1 | 0 | 0 | ? | 0 | 0 | ?
CC[C@H](C)[C@H](NC(=O)[C@H](CO)NC(=O)[C@@H](NC(=O)[C@H](CO)NC(=O)[C@@H](NC(=O)[C@H](CC(N)=O)NC(=O)[C@H](Cc1ccccc1)NC(=O)[C@H](CO)NC(=O)[C@H](CS)NC(=O)[C@H](CC(N)=O)NC(=O)[C@H](CCCCN)NC(=O)[C@@H](NC(=O)[C@H](CCC(=O)O)NC(=O)CN)[C@@H](C)CC)[C@@H](C)CC)[C@@H](C)O)C(=O)N[C@@H](CCCN=C(N)N)C(=O)O | - | 0 | - | 0 | - | -
CC(=O)C1C(=O)c2c(cccc2[N+](=O)[O-])C1=Nc1ccc(S(N)(=O)=O)cc1 (stereo unspecified) | 0 | 30 | 0 | 0 | 0 | 0
CCC(=O)Oc1oc(-c2ccccc2)nc1C=Nc1ccc(C)cc1 | 0 | 0 | 0 | 0 | 0 | 0
CSc1ccccc1NC(=O)c1c(Br)cnn1C | 0 | 0 | 0 | 0 | 0 | 0
COc1ccccc1CNc1nc(NCc2ccccc2OC)c2sccc2n1 | 22µM | - | - | - | - | -
c1ccc(-n2cnc3cc(NCc4ccncc4)ccc32)cc1 | 0 | 27 | ? | 91 | 0 | 0
CC(=O)Nc1ccc(S(=O)(=O)NCC2CCC(C(=O)NCCN(CC(C)C)CC(C)C)CC2)cc1 (stereo unspecified) | 0 | - | 0 | - | - | -
O=C(CN1C(=O)NC2(CCCC2)C1=O)OCc1cc(=O)n2cc(Br)ccc2n1 | 0 | 47.6 | - | 67.0 | 0 | -
COc1cccc(-c2nc3ccccc3c(=O)o2)c1 | 0 | 19 | 0 | 0 | 0 | ?
O=C(COc1ccccc1F)N/N=C1\CCCc2ccccc21 | 0 | 35 | 0 | 79 | ? | 0
O=C(Nc1ccc(Cl)c(Cl)c1)c1ccc(Cn2cc(Cl)cn2)cc1 | 0 | 32 | - | + | ? | 0
Nc1nnc(N2CCCCC2)s1 | 0 | 0 | 0 | 0 | 0 | 0
CCOc1ccc(C(=O)NCCn2cc(SCC(=O)Nc3cc(C)on3)c3ccccc32)cc1 | ? | 14.9 | 0 | 0 | 0 | ?
CC(C)(C)NC(=O)CSc1nc(N)c(NC(=O)c2ccccc2F)c(=O)[nH]1 | 0 | 0 | 0 | 0 | 0 | ?
COc1ccc(C(=O)NCCn2cc(SCC(=O)Nc3cc(C)on3)c3ccccc32)cc1OC | 0 | 0 | 0 | 0 | ? | ?
SMILES | FMDV antiviral | Cycloheximide cs | LASV entry inh | Shiga toxin inh | HCV inh | MARV entry inh
O=C(CC1SC(=Nc2ccccc2)N(Cc2ccccn2)C1=O)Nc1ccc(Br)cc1 (stereo unspecified) | 0 | 19.5 | 0 | 47.8 | ? | ?
N#C/C(=C\c1cccc([N+](=O)[O-])c1)c1ccccn1 | 0 | 28.0 | 0 | 54.6 | 0 | ?
CCCN1CCC(Oc2cc(Nc3nc(Nc4cccc(F)c4C(N)=O)c4cc[nH]c4n3)c(OC)cc2Cl)CC1 | - | - | 13µM | - | - | -
Cc1nccc2c1[nH]c1ccc(Br)cc12 | 0 | - | - | - | 4µM | -
Cc1ccc(COc2ccc(/C=N/O)cc2)cc1 | 0 | 43 | ? | 87 | 0 | ?
CCC(C)NC(=O)CCSc1nc(-c2ccc3c(c2)OCO3)cc(C(F)(F)F)n1 (stereo unspecified) | 0 | - | 0 | - | - | 0
C[C@]12C=CC(=O)C=C1CCC1C2=CC[C@]2(C)[C@@H](C(=O)CN3CCN(c4cc(N5CCCC5)nc(N5CCCC5)n4)CC3)CC[C@@H]12 (stereo partly specified) | - | - | - | - | - | 5.62µM
COc1cc(CNCc2ccccn2)ccc1OCc1ccc(Cl)c(Cl)c1 | 0 | 19.5 | ? | 64.3 | 0 | ?
COc1cccc(NC(=O)COC(=O)CNS(=O)(=O)c2c(F)cccc2F)c1 | 0 | 0 | 0 | 0 | 0 | ?
COc1ccc(Cl)cc1C(=O)Nc1ccc2nc3n(c(=O)c2c1)CCCC3 | 0 | 0 | 0 | 0 | ? | ?
O=C1C2CCN(CC2)C1Cc1ccc(OCc2ccccc2)cc1 (stereo unspecified) | 0 | 22.9 | 0 | 0 | 0 | ?
CCCNC(=O)C(NS(=O)(=O)c1ccc2c(c1)c(=O)n(C)c(=O)n2C)c1ccccc1 (stereo unspecified) | 0 | 15.4 | - | 0 | 0 | 0
CCOc1ccc(OC(=O)c2cccnc2)cc1 | 0 | 0 | 0 | 0 | 0 | 0
CN(C)c1ccc(/C=N/NC(=O)c2ccccc2)cc1 | 0 | 33.3 | 10µM | 53.4 | 0 | 0
COC(=O)c1ccc(-n2c(C)cc(C(=O)CCl)c2C)cc1 | 31.6µM | 0 | - | 0 | 6.31µM | -
O=C1C2C3CCC(C3)C2C(=O)N1c1ccc(OS(=O)(=O)c2ccccc2)cc1 (stereo unspecified) | 0 | 33 | ? | 78 | 0 | ?
CC(=O)C1=C(C)NC(SCC(=O)c2ccc(Cl)cc2)=C(C#N)C1CC(C)C (stereo unspecified) | 0 | 0 | 0 | 0 | 0 | 0
NS(=O)(=O)c1ccc(NC(=O)c2ccc(COc3ccccc3)o2)cc1 | 0 | 0 | 0 | 0 | 0 | 0
N/C(=N\c1nc2ccccc2o1)NC(=O)c1ccccc1F | 0 | 47 | 0 | 100 | 0 | 0
O=C(CSc1cn(CCNC(=O)c2ccc3ccccc3c2)c2ccccc12)NCc1ccco1 | ? | 14.5 | - | 0 | ? | -
c1ccc(-n2nnnc2SCc2cn3ccccc3n2)cc1 | 0 | 0 | 0 | 0 | 0 | 0
CCOC(=O)N1CCN(S(=O)(=O)c2ccc(C(=O)N(CCCN(C)C)c3nc4c(F)cc(F)cc4s3)cc2)CC1 | 0 | - | ? | - | ? | 0
CCOc1ccc(N(C)S(=O)(=O)c2ccc(-c3cc(C)no3)s2)cc1 | ? | 0 | - | 0 | 10µM | -
CCCNC(=O)CSc1nc2ccc(OCC)cc2s1 | 0 | 0 | - | 0 | 0 | -
COCCn1c(=N)c(C(=O)NCc2ccco2)cc2c(=O)n3ccccc3nc21 | 0 | 0 | 0 | 0 | 0 | ?
Cc1c(C(=O)Oc2ccc(-c3cnc4ccccc4n3)cc2)cccc1[N+](=O)[O-] | 0 | 37.3 | ? | 94.9 | 0 | 0
COc1cccc(CNC(=O)CSc2nnc3c(n2)[nH]c2ccccc23)c1 | ? | 0 | - | 0 | 10µM | ?
Cc1ccc(S(=O)(=O)N2CCN(CC(=O)Nc3ccc(N4CCOCC4)cc3)CC2)cc1C | 0 | 0 | 0 | 0 | 0 | 0
Cc1cccc(C)c1N1C(=O)c2ccccc2NC(=O)C1C(=O)NCc1ccco1 (stereo unspecified) | 0 | - | - | - | - | -

Screening results as filed in PubChem.
